Data: PubChem BioAssay (NCI)
This is part of a sample that, as a whole, favours compounds with a hit. Of some 83,000 tested, about 20% had one in any assay.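 The test compound was applied at a single concentration to cells in 96-well plates for 48 hours, and percent growth was recorded.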 Values without a mark were called inactive. Calls of active or inactive are those of the source. How the source made its calls: active means growth percent below 10; inactive means the rest.

Assays:
Assay in all cases: NCI-60 one-dose screen, 48 h (100 = growth as untreated, 0 = no growth, -100 = all killed)
DU-145 prostate = settings: 10 µM unless noted
K-562 leukemia = settings: 10 µM unless noted
MALME-3M melanoma = settings: 10 µM unless noted
MDA-MB-231 breast = settings: 10 µM unless noted
RXF 393 renal = settings: 10 µM unless noted
SF-268 CNS = settings: 10 µM unless noted
SF-295 CNS = settings: 10 µM unless noted
SF-539 CNS = settings: 10 µM unless noted
UACC-257 melanoma = settings: 10 µM unless noted
M14 melanoma = settings: 10 µM unless noted
HCT-15 colon = settings: 10 µM unless noted
HT29 colon = settings: 10 µM unless noted
SNB-75 CNS = settings: 10 µM unless noted
SNB-19 CNS = settings: 10 µM unless noted
U251 CNS = settings: 10 µM unless noted
PC-3 prostate = settings: 10 µM unless noted
SK-MEL-5 melanoma = settings: 10 µM unless noted
UACC-62 melanoma = settings: 10 µM unless noted
LOX IMVI melanoma = settings: 10 µM
SK-MEL-28 melanoma = settings: 10 µM unless noted

Compound | growth (DU-145 prostate) | growth (K-562 leukemia) | growth (MALME-3M melanoma) | growth (MDA-MB-231 breast) | growth (RXF 393 renal) | growth (SF-268 CNS) [%] | growth (SF-295 CNS) | growth (SF-539 CNS) | growth (UACC-257 melanoma) [%] | growth (M14 melanoma) | growth (HCT-15 colon) | growth (HT29 colon) | growth (SNB-75 CNS) [%] | growth (SNB-19 CNS) [%] | growth (U251 CNS) [%] | growth (PC-3 prostate) [%] | growth (SK-MEL-5 melanoma) | growth (UACC-62 melanoma) [%] | growth (LOX IMVI melanoma) | growth (SK-MEL-28 melanoma) [%]
O=[N+]([O-])c1c(O)c(CNCCCO)cc(CNCCCO)c1O | 132% | 95.9% | 109% | 99.8% | 99.7% | 118 | 106% | 94.6% | 108 | 107% | 106% | 107% | 91.2 | 105 | 99.6 | 88.7 | 119% | 97.7 | 93.9% | 121
CC(=O)c1cccc(NS(=O)(=O)c2ccc(C)cc2)c1 | 95.1% | 27.4% | 96.9% | 83.7% | 96.3% | 89.3 | 87.6% | 74.6% | 86.6 | 60.6% | 43.2% | 30.2% | 61.9 | 90 | 61.2 | 78.9 | 60.2% | 84.4 | 66.5% | 78.5
C=CCC(OC(C)=O)c1ccc(OC)c(OC)c1 (stereo not given) | 121% | 116% | 124% | 128% | 124% | 97.8 | 101% | 108% | 103 | 108% | 104% | 107% | 98.8 | 109 | 101 | 92.5 | 119% | 107 | 107% | 132
CCOC(=O)N[C@H]1CCc2cc(OC)c(OC)c(OC)c2-c2ccc(SC)c(=O)cc21 | 0.871% (active) | 9.44% (active) | 51.4% | -22% (active) | 10.7% | 23 | 3.33% (active) | -21.9% (active) | 71 | 4.1% (active) | 7.82% (active) | 7.57% (active) | 44.3 | 30.8 | 17.1 | 27.7 | -51.3% (active) | 39.9 | 22.4% | 60.1
CC(=O)CSc1ncnc2nc[nH]c12 | 94.3% | 82.9% | 93.4% | 87.5% | 89.9% | 105 | 99.7% | 94.8% | 78.3 | 59.2% | 96.1% | 104% | 89.3 | 99.7 | 101 | 92.5 | 95.8% | 74.6 | 42.2% | 82.3
COc1c(CNC(=O)CCl)cc2[nH]c(C)cc2c1CNC(=O)CCl | 65.8% | 63.5% | 82% | 87.7% | 60.8% | 59.4 | 64.7% | 72.3% | 51.9 | 47.3% | 70.5% | 38.3% | 69.6 | 83.5 | 10.3 | 67.9 | 44.1% | 30.6 | 34% | 63.2
CCCCCCCCCc1ccc(OC(C)=O)cc1 | 103% | 101% | 103% | 110% | 111% | 101 | 96.6% | 92.8% | 110 | 99.5% | 111% | 102% | 99.4 | 103 | 97.9 | 94.1 | 103% | 107 | 104% | 107
Cc1cc2nc(C)c(C)nc2cc1C | 115% | 119% | 109% | 101% | 109% | 109 | 89% | 104% | 97.8 | 108% | 107% | 108% | 99.4 | 111 | 98.3 | 81.4 | 95.3% | 99.5 | 97.2% | 110
Nc1cc2ccccc2c(O)c1O | 92.7% | 5.25% (active) | -39% (active) | -19.9% (active) | -52.5% (active) | 53.6 | 85% | 16.2% | 89.4 | 93.3% | 16% | 95.8% | 90.4 | 90.2 | 40.2 | 43.7 | 74.7% | 90.9 | -52.6% (active) | 110
C=CCN1CCCC1=O | 114% | 86.7% | 96.9% | 94.7% | 128% | 108 | 98.3% | 93% | 119 | 98.8% | 104% | 96.3% | 70.2 | 93.1 | 102 | 94.6 | 101% | 86.1 | 108% | 108
CCOC(=O)Nc1nccs1 | 109% | 119% | 97.3% | 87% | 108% | 117 | 108% | 101% | 98 | 106% | 104% | 100% | 111 | 111 | 98.9 | 97.7 | 99.5% | 99.7 | 103% | 111
COc1ccc(C2CCCCC2=O)cc1 (stereo not given) | 123% | 104% | 120% | 120% | 110% | 116 | 100% | 102% | 106 | 108% | 98.6% | 108% | 101 | 111 | 99 | 95.4 | 110% | 110 | 96.6% | 111
CCCC(OC(C)=O)c1ccc2c(c1)OCO2 (stereo not given) | 104% | 99% | 91.9% | 113% | 104% | 102 | 105% | 105% | 94.9 | 102% | 115% | 103% | 96.9 | 105 | 96 | 102 | 102% | 102 | 103% | 106
ClCc1cccc2c(CCl)cccc12 | 32.6% | 79.2% | 90.6% | 92.3% | 61% | 64.3 | 58.6% | 61.6% | 70 | 25.8% | 73.8% | 71.1% | 88 | 70.4 | 56.6 | 65.9 | 77.6% | 64 | -51.8% (active) | 83.7
COc1ccc(C(=O)/C(=N/Nc2ccccc2)c2ccc(OC)cc2)cc1 | 115% | 92.8% | 109% | 82.7% | 92.4% | 101 | 101% | 95.9% | 111 | 102% | 76.1% | 80.5% | 97.1 | 100 | 92.4 | 78.2 | 98.1% | 79.2 | 92.1% | 111
CC(CCC#N)(CCC#N)C(=O)c1ccccc1 | 106% | 104% | 114% | 109% | 98.6% | 112 | 113% | 115% | 106 | 115% | 100% | 103% | 96.7 | 102 | 109 | 87.8 | 109% | 104 | 100% | 119
